HCV inh – inhibitors of hepatitis C virus infection. Huh7.5.1 HCVcc-Cre infection, luciferase reporter, 44 h. Potency, µM (highest dose often 41.8 µM), for inactives: top-dose activity change, negative = inhibition, actives largely listed as inhibitors. 340,000 compounds, 3.4% hits; active means well fitted inhibition curve with a large enough effect; inconclusive means small, poorly fitted or top-dose-only effect, or another doubt; inactive means no such curve, though single readings can be large or run the other way; further: potency means the concentration at half of the fitted maximal effect; on the % scale 0 is the no-effect control and ±100 the full control effect
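After 44 h co-culture of compound, cells and HCVcc-Cre (~0.5 moi), substrate is added for 15 min at room temperature and luciferase measured over 15 sec. Cells were seeded at 1,000/well and pre-cultured 4 h.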
FMDV inh – blocks foot and mouth disease virus; FMDV antiviral cell-based qHTS; Potency, µM (series often up to 57.9 µM), for the others: at the highest dose activity change, negative = inhibition, actives largely listed as inhibitors; 410,000 compounds, 1.2% hits; calls by dose curve; tested in HEK293T cells; further: read-out not given here; potency means the concentration at half of the fitted maximal effect; on the % scale 0 is the no-effect control and ±100 the full control effect; nearly all actives have a fitted effect of over 45% in size
Marburg entry inh – inhibitors of Marburg virus binding or cell entry | Marburg virus pseudotyped entry inhibition, cell reporter | Potency, µM (series often up to 37.8 µM), inactives show at the highest dose activity change, negative = inhibition, actives largely listed as inhibitors | 300,000 compounds, 1.8% hits | AID 540276; calls by dose curve; tested in HEK293 cells; further: potency means the concentration at half of the fitted maximal effect; on the % scale 0 is the no-effect control and ±100 the full control effect
HCMV antiviral – human cytomegalovirus inhibition; HFF cells, HCMV-luciferase reporter, 72 h; stronger effect = lower value; activity change, negative = inhibition, % at 57.5 µM; 410,000 compounds, 4.5% hits; in the data active means activity change below about -60%; inconclusive means no clear call, values can overlap the other calls; inactive means above about -39%; further: on the % scale 0 is the no-effect control and ±100 the full control effect
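Two-dose cell screen: HFF monolayers treated with compounds and infected with luciferase-expressing HCMV at 1 PFU/cell, 72 h at 37C, then lysed for luciferase measurement.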
SARS PLpro yeast – blocks SARS-CoV papain-like protease in a yeast assay | 330,000 compounds, 0.19% hits | Potency, µM (titrated, usually from 32.9 µM), for the others: top-dose activity, positive = growth rescue, most hits filed as activators | S. cerevisiae expressing SARS-CoV PLpro, growth rescue; calls by dose curve; further: potency means the concentration at half of the fitted maximal effect; 0% is about no effect; nearly all actives have a fitted effect of over 55% in size
LASV entry inh – Lassa virus entry inhibition; Lassa virus pseudotype entry inhibition, cell reporter; 300,000 compounds, 1.2% hits; AID 540256; Potency, µM (highest dose often 37.9 µM), inactives show at the top dose activity change, negative = inhibition, hits mostly inhibitors; calls by dose curve; tested in HEK293 cells; further: potency means the concentration at half of the fitted maximal effect; on the % scale 0 is the no-effect control and ±100 the full control effect; nearly all actives have a fitted effect of over 50% in size
The depositor's hits bear a star; u = inconclusive; x = not tested or not shown; + = active, no number; ! = not confirmed by another sample; [ ] = dose if it differs, or a comment. A selection: hits, their analogues and other compounds. The true share with any hit is near 8%.

SMILES	HCV inh	FMDV inh	Marburg entry inh	HCMV antiviral	SARS PLpro yeast	LASV entry inh
CCCCn1c(O)c(C(CC)=NCc2cc(OC)cc(OC)c2)c(=O)[nH]c1=O	13µM*	u	-2%	-8	7%	u
Oc1ccc(/C=N/Nc2nc(N3CCCCCC3)nc(N3CCCCCC3)n2)c(O)c1	u	u	u	-89*	-1%	u
O=C(Nc1c(Cl)ccc2nsnc12)c1ccc([N+](=O)[O-])o1	u	-26%	x	-106*	-1%	x
CCC(=O)c1ccc(O)c(CC=C(C)C)c1	-17%	u	-1%[46.1 µM]	-64*	-9%	8%
CN(C)C(CNC(=O)c1cc(S(=O)(=O)N(C)c2ccccc2)ccc1Cl)c1ccccc1 (stereo not given)	7.1µM*	-28%	u	u	0%	u
O=C(C1=NNCC1c1ccccc1)C1CO1 (stereo not given)	11%	-25%	-32%	-69*	-4%	-16%
CCc1ccc(NC(=O)Cn2ccn(-c3ccc(OC)cc3)c(=O)c2=O)cc1	x	10%	x	u	x	7%[46.1 µM]
CCOC(=O)c1sc2ncnc(N3CCN(C(=O)OCC)CC3)c2c1C	-30%	16µM*	-16%	u	29%	u
COc1ccc(NC(C)=O)cc1NC(=O)c1cccc(S(=O)(=O)N2CCN(Cc3ccccc3)CC2)c1	-24%	-17%	-4%	-15	-1%	-9%
CC1CCN(c2ccc3c(c2)S(=O)(=O)c2cccc(C(=O)NC[C@@H]4CCCO4)c2C3=O)CC1	u	17%	x	-94*	11%	x
COc1ccc(CNC(=O)C2CCN(S(=O)(=O)c3cccc(-c4noc(C)n4)c3)CC2)cc1	x	-21%	x	8	x	0%[46.1 µM]
COc1cc(C(=O)Nc2ccc3ccccc3c2)cc(OC)c1OC	u	20%	1.4µM*	47	-9%	-11%[46.1 µM]
O=C(CSc1nc(C2CCCCC2)nc2ccccc12)N1CCCC1	-26%	-16%	u	-101*	1%	u
O=C(CSCC(=O)Nc1ccccc1)N/N=C/c1c(O)ccc2ccccc12	10µM*	30%	u	-104*	29%	26µM*
Cc1ccccc1C(=O)Nc1ccc2c(c1)CCCN2C(=O)c1cccs1	u	-30%	x	+	-6%	0.89µM*
O=[N+]([O-])c1cc([N+](=O)[O-])c(Oc2cc(F)ccc2F)cc1NN1CCCCC1	2%	-17%	x	-85*	16%	x
CCN(CC)c1cc(C)c2cc(NC(=O)/C=C/c3ccccc3OC(C)C)ccc2n1	x	-29%	u	u	x	-16%[46.1 µM]
O=C(Nc1cccc(C(F)(F)F)c1)N1CC2CCCN2c2ccccc21 (stereo not given)	x	-14%	x	-2	x	-5%[46.1 µM]
COc1ccc(/C=C/C(=O)c2ccccc2)c(OC)c1	-17%	11%	u	-11	-11%	u
O=C(N/N=C/c1c(O)ccc2ccccc12)c1ccc(Br)o1	3.5µM*	55%	u	-99*	12%	u
CCOc1ccc(S(=O)(=O)N2CCCCC2)cc1NC(=O)CN1C(=O)NC(CC)(c2ccccc2)C1=O (stereo not given)	u	0%	u	-17	4%	u
O=C(Cc1ccc2c(c1)OCO2)NN=Cc1ccc([N+](=O)[O-])o1	10µM*	-19%	10µM*	-39	-1%	u
COc1cccc(OC)c1C(=O)Nc1ccc2c(c1)CCCN2S(=O)(=O)c1ccc(C)cc1	u	-13%	x	-64*!	-1%	8%[46.1 µM]
COc1ccc(-c2cn[nH]c2-c2ccc(OCc3ccc([N+](=O)[O-])cc3)cc2O)cc1	u	-27%	-26%	-93*	-77%	u
Cc1ccc(C)c(S(=O)(=O)c2cn(C)c3cc(N4CCCCC4C)c(F)cc3c2=O)c1 (stereo not given)	x	-6%	x	-15	x	-4%[46.1 µM]
SMILES	HCV inh	FMDV inh	Marburg entry inh	HCMV antiviral	SARS PLpro yeast	LASV entry inh
COc1cc(-c2cc(=O)c3ccccc3o2)ccc1O	-21%	65%	x	96	-8%	x
COc1cccc(C(C)(O)c2nc(-c3ccccc3)cs2)c1 (stereo not given)	x	-10%	x	u	x	x
CCc1cccc2c(C(=O)CSc3nncn3-c3ccccc3OC)c[nH]c12	-18%	0%	4%	21	13µM*	5%
CCN(CC)c1ccc(C(=O)NNC(=O)C2CCN(c3ncnc4sc(C)c(C)c34)CC2)cc1	x	11µM*	x	-15	x	x
CCCC1CCCCN1 (stereo not given)	x	x	x	3	x	x
COc1cccc(CNCCSc2nnnn2-c2ccccc2)c1OC	x	-12%	-31%[46.1 µM]	4	x	-7%[46.1 µM]
COc1cc(-c2nc3ccc(N4CCN(C)CC4)cc3[nH]2)cc(OC)c1OC	7.9µM*	-1%	u	91	0%	u
Cc1cccc(NC(=O)CSc2nc3nc4c(cc3c(=O)n2-c2ccccc2)CCCC4)c1	u	-22%	10µM*	-33	-9%	-3%
Cn1c(=O)oc2cc(S(=O)(=O)N3CCCC(C(=O)N4CCN(c5ccc(F)cc5)CC4)C3)ccc21 (stereo not given)	x	u	u	5	x	-9%[46.1 µM]
COC(=O)c1[nH]c2ccc(C)cc2c1NC(=O)CN1CCCC(C)(C)C1	13µM*	7%	u	u	-5%	u
O=C1C(=Cc2ccc(F)cc2)CCc2ccccc21	x	-6%	x	-1	x	x
O=C(O)c1cccc(NS(=O)(=O)c2ccc(-c3ccc(S(=O)(=O)Nc4cccc(C(=O)O)c4)cc3)cc2)c1	27%	-17%	x	-72*	0%	x
CC(C)CON=C1C[C@@H](O)[C@@H](O)[C@@H]2[C@H]3C(=O)N(Cc4ccccc4)C(=O)[C@@H]3CC[C@@H]12	x	x	1%[14.2 µM]	x	x	x
COc1ccc(NC(=O)Cn2c(=O)n(-c3cc(C)cc(C)c3)c(=O)c3oc4ccccc4c32)cc1OC	x	-8%	x	-84*	x	-3%[46.1 µM]
O=C(COc1ccc(Br)cc1)Nc1ccc(C(=O)OC2CCCCC2)cc1	x	-5%	x	6	x	3%[46.1 µM]
O=C(c1ccc(Cn2c(=S)[nH]c3ccc(N4CCOCC4)cc3c2=O)cc1)N1CCN(c2ccc(F)cc2)CC1	u	42%	u	-13	1%	-14%
COCCNC(=O)c1sc2nc(-c3ccccc3)cn2c1C	5%	25%	34%	-15	3%	23%
CCOC(=O)c1c(C)[nH]c(C)c1S(=O)(=O)N1CCCC(C(=O)NCc2cccc(OC)c2)C1 (stereo not given)	x	24%	x	-1	x	4%[46.1 µM]
CN(C)c1ccc(CNC(=O)C2CCN(c3nnc(-n4cccc4)s3)CC2)cc1	x	-18%	x	u	x	-22%[46.1 µM]
COc1ccccc1CNC(=O)c1ccc(Cn2c(SCc3ccccc3)nc3cccnc32)cc1	x	9%	x	-17	x	7%[46.1 µM]
COc1ccc(-c2cn(-c3ccc(OC)cc3)c3[n+]2-c2ccccc2CC3)cc1	-26%	16µM*	u	-97*	-3%	u
C=CC(=O)N1C/C(=C/c2ccc(F)cc2)C(=O)/C(=C\c2ccc(F)cc2)C1	u	8.9µM*	u	-100*	x	2.5µM*
COc1ccc(CCn2c(C)cc(C(=O)CN3C(=O)C(=O)N(C4CCCC4)C3=O)c2C)cc1OC	10µM*	-8%	u	-28	4%	-16%
O=[N+]([O-])c1c(NCc2ccccc2)cc(N2CCc3ccccc3C2)c2nonc12	1.4µM*	-17%	u	u	-5%	-2%
O=C(C(Cc1ccccc1)N1C(=O)c2ccccc2C1=O)N1c2ccccc2CCc2ccccc21 (stereo not given)	10µM*	0%	u	-66*	-6%	u
